Data from PubChem BioAssay (Tox21).
Inconclusive results are not listed. Where a call stands in place of a potency, no number is given. A structure can be active in one record and inactive in another. Activity calls are given as the source filed them. Calls follow the shape of the dose curve; as a rule, active = well fitted inhibition curve with a large enough effect in the repeat runs; inconclusive = weak or mixed curves; inactive = no such curve, though single readings can be large or run the other way. Residues, ends and D or L forms follow the SMILES beside them.

Biological target: Cytochrome P450 3A4 (Homo sapiens) (UniProt P08684)
Test: Cytochrome P450 Family 3 Subfamily A Member 4 (CYP3A4) small molecule antagonists: luciferase reporter qHTS assay (AID 1671201); also: nearly all actives have a fitted effect of over 50% in size
Conditions: P450-Glo CYP3A4 enzyme, luciferin luminescence, 1 h; series mostly up to 115 µM
Source text: National Center for Advancing Translational Sciences [NCATS]
U.S. Environmental Protection Agency [EPA]
National Institutes of Environmental Health Sciences [NIEHS]
National Toxicology Program [NTP]
U.S. Food and Drug Administration [FDA]
Cytochrome P450 (CYP) enzymes are membrane-bound hemeproteins that play a key role in metabolism of drugs and xenobiotics. Evaluation of the effect of chemicals on CYP isozymes is useful to minimize the adverse drug reactions and toxicities in drug development process. Tox21 chemicals were tested for their effect on CYP enzyme activities by using P450-Glo (TM) screening systems (Promega Corporation, Madison, WI). These systems provide a luminescent method containing proluciferin substrates and are converted to luciferin products by CYP isozymes. The luciferin products formed are detected with a luciferin detection reagent, and the amount of light produced is proportional to CYP activity. P450-Glo (TM) CYP3A4 screening system (Catalog. No. V9910) was used to detect the compounds that interfere in CYP3A4 activity. The positive control compound used for CYP3A4 assay is ketoconazole (Sigma-Aldrich, St. Louis, MO).
Tox21 Assay Protocol Summary:
Two ul of enzyme-substrate mix was dispensed into medium binding white/solid 1536-well plates (Greiner Bio-One North America Inc., Monroe, NC) using a BioRaptr Flying Reagent Dispenser (FRD, Beckman Coulter, Brea, CA). Compounds dissolved in DMSO and positive control (ketoconazole) were transferred to the assay plates at 23 nl using a Pintool station (Wako, San Diego, CA). The assay plates were incubated at room temperature for 10 min. Then 2 ul of NADPH regeneration solution was added to each well of the assay plates using an FRD and incubated at room temperature for 1 h. The reaction was stopped by adding 4 ul of detection reagent using an FRD and after 20 min incubation at room temperature the luminescence signal was measured using a ViewLux plate reader (Perkin Elmer, Shelton, CT). Data were expressed as relative luminescence units.
Potency is read from the fitted curve at half-maximal effect.

Cytochrome P450 3A4 (Homo sapiens), sequence (P08684 whole entry, looked up): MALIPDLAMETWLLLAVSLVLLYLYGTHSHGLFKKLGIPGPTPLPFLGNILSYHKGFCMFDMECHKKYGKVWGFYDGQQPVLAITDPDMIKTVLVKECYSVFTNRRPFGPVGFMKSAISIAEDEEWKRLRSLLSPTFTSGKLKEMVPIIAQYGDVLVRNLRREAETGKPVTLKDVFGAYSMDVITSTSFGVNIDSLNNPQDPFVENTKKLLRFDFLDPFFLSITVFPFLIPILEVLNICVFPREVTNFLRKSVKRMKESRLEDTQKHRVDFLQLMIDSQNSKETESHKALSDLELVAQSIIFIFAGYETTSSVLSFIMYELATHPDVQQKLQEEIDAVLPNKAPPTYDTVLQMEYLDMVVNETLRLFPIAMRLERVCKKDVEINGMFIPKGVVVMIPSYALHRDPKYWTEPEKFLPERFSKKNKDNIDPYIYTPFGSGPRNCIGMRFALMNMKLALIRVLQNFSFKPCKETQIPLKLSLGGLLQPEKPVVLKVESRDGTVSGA

| Structure (SMILES) | Potency |
| --- | --- |
| Cn1c(=O)c2[nH]cnc2n(C)c1=O | inactive |
| Nc1ccc(O)c(C(=O)O)c1 | inactive |
| CCCC(CCC)C(=O)O | inactive |
| O=C(O)CS | inactive |
| Cc1ccccc1C(OCCN(C)C)c1ccccc1 (stereo not given) | inactive |
| CCCCCCCCCCCCCCCC(=O)O | inactive |
| O=C(O)CCCCCCCC(=O)O | inactive |
| CCOc1ccc(NC(=O)CC(C)O)cc1 (stereo not given) | inactive |
| O=C(c1ccccc1)C(O)c1ccccc1 (stereo not given) | inactive |
| O=C1CN(/N=C/c2ccc([N+](=O)[O-])o2)C(=O)N1 | inactive |
| O=C(O)CCCCC(=O)O | inactive |
| OCCc1ccccc1 | inactive |
| CC(C)[C@@H]1CC[C@@H](C)C[C@H]1O | inactive |
| Nc1ccc(S(=O)(=O)c2ccc(N)cc2)cc1 | inactive |
| CC(=O)Nc1nnc(S(N)(=O)=O)s1 | inactive |
| CC(C)(Oc1ccc(C2CC2(Cl)Cl)cc1)C(=O)O (stereo not given) | inactive |
| CCCC(O)C(CC)CO (stereo not given) | inactive |
| CCCCC(CC)COC(=O)/C=C/c1ccc(OC)cc1 (stereo not given) | inactive |
| NC(N)=NC(=O)c1nc(Cl)c(N)nc1N | inactive |
| Cc1noc(NS(=O)(=O)c2ccc(N)cc2)c1C | inactive |

| Structure (SMILES) | Potency |
| --- | --- |
| O=C(O)CCC(=O)O | inactive |
| CC(=O)OCC(COC(C)=O)OC(C)=O | inactive |
| C[C@]12C=CC(=O)C=C1CC[C@@H]1[C@@H]2[C@@H](O)C[C@@]2(C)[C@H]1CC[C@]2(O)C(=O)CO | inactive |
| O=S(=O)(O)c1ccc2cc(O)ccc2c1 | inactive |
| O=C(O)/C=C\C(=O)O | inactive |
| COC(=O)[C@H](Cc1ccccc1)NC(=O)[C@@H](N)CC(=O)O (H-Asp-Phe-OMe) | inactive |
| Nc1ccn([C@H]2CC[C@@H](CO)O2)c(=O)n1 | inactive |
| c1ccc2[nH]ccc2c1 | inactive |
| CCC1(c2ccccc2)C(=O)NCNC1=O | inactive |
| O=c1ccc2ccccc2o1 | inactive |
| NC(=O)c1cnccn1 | inactive |
| O=C(O)c1cc(N=Nc2ccc(S(=O)(=O)Nc3ccccn3)cc2)ccc1O | inactive |
| CC(O)C(=O)O (stereo not given) | inactive |
| Cc1cn([C@H]2C[C@H](N=[N+]=[N-])[C@@H](CO)O2)c(=O)[nH]c1=O | inactive |
| Cc1cc(=O)n(-c2ccccc2)n1C | inactive |
| CC(O)CO (stereo not given) | 27.2 µM (active) and inactive |
| Cc1ccc(C)c(OCCCC(C)(C)C(=O)O)c1 | inactive |
| CCCNC(=O)NS(=O)(=O)c1ccc(Cl)cc1 | inactive |
| NC(=O)c1ccccc1O | inactive |
| CC1(C)[C@@H]2CC[C@@]1(C)C(=O)C2 | inactive |
